According to PubChem BioAssay AID1159580 (chemical genetic matrix, 2015):
“And” between values parts separate entries of the source, which are not always exact repeats. Equal entries are not always repeated. The whole screen tested about 5,500 compounds, of which about 2,000 (36%) were called active. Another 18% or so got no clear call; they are omitted. Cut-off read from the data, not from the text of the source: active = normalized growth mostly below about 0.91 (no sharp cut-off); inconclusive = no clear call, values can overlap the other calls; inactive = mostly above about 0.92. The list shows a part of the results.

Test: chemical genetic growth profiling, strain panel (AID 1159580);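 note: tested at 20 µM; growth read once vehicle control cultures reached saturation at 30 °C; 1 = growth at the plate median or of vehicle wells; lower values mean less growth of the strain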
Conditions: S. cerevisiae deletion strains, growth OD
[1] = locus YBR229C, strain ROT2, active compounds read low
[2] = locus YCL061C, strain MRC1, active compounds read low
[3] = locus YDL101C, strain DUN1, active compounds read low
[4] = locus YDL134C, strain PPH21, active compounds read low
[5] = locus YEL061C, strain CIN8, active compounds read low
[6] = locus YHR030C, strain SLT2, active compounds read low
[7] = locus YJR043C, strain POL32, active compounds read low
[8] = locus YKL190W, strain CNB1, active compounds read low
[9] = locus YLR039C, strain RIC1, active compounds read low
[10] = locus YMR263W, strain SAP30, active compounds read low
[11] = locus YMR307W, strain GAS1, active compounds read low
[12] = locus YNL153C, strain GIM3, active compounds read low
[13] = locus YPL055C, strain LGE1, active compounds read low

Measured: normalized growth

C[C@H]1C(=O)CCC2[C@]3(C)CC[C@@]4(C)C5CC(C)(C)CC[C@]5(C)CC[C@]4(C)C3CC[C@@]21C (stereo partly specified)
inactive: locus YAL021C, strain ccr4, active compounds read low 0.979 | locus YAL026C, strain drs2, active compounds read low 1.02 | locus YAL030W, strain snc1, active compounds read low 1 | locus YBL061C, strain skt5, active compounds read low 1 | locus YBR009C, strain hhf1, active compounds read low 1.02 | locus YBR023C, strain chs3, active compounds read low 1 | locus YBR171W, strain sec66, active compounds read low 1 | [1] 1.02 | locus YBR231C, strain swc5, active compounds read low 0.997 | locus YBR279W, strain paf1, active compounds read low 1.01 | locus YCL011C, strain gbp2, active compounds read low 1.01 | locus YCL016C, strain dcc1, active compounds read low 1 | locus YCL029C, strain bik1, active compounds read low 0.968 | [2] 1.01 | locus YCL069W, strain vba3, active compounds read low 1.01 | locus YCR088W, strain abp1, active compounds read low 1.01 | locus YDL005C, strain med2, active compounds read low 0.995 | locus YDL035C, strain GPR1, active compounds read low 0.983 | locus YDL040C, strain nat1, active compounds read low 1.01 | locus YDL074C, strain BRE1, active compounds read low 0.955 | [3] 1.02 | [4] 0.97 | locus YDL185W, strain tfp1, active compounds read low 1.02 | locus YDR001C, strain nth1, active compounds read low 1 | locus YDR069C, strain doa4, active compounds read low 0.992 | locus YDR101C, strain arx1, active compounds read low 0.981 | locus YDR137W, strain rgp1, active compounds read low 0.987 | locus YDR159W, strain sac3, active compounds read low 0.981 | locus YDR162C, strain NBP2, active compounds read low 0.857 | locus YDR195W, strain ref2 0.966 | locus YDR297W, strain sur2, active compounds read low 0.996 | locus YDR318W, strain mcm21, active compounds read low 0.991 | locus YDR334W, strain swr1, active compounds read low 1 | locus YDR335W, strain msn5, active compounds read low 1.02 | locus YDR388W, active compounds read low 1 | locus YDR392W, strain spt3, active compounds read low 0.934 | locus YDR502C, strain sam2, active compounds read low 0.97 | locus YEL003W, strain gim4, active compounds read low 1.01 | locus YEL037C, strain rad23, active compounds read low 0.999 | locus YEL061C, strain CIN8 (second series), active compounds read low 1.01 | [5] 1.02 | locus YER015W, strain faa2, active compounds read low 1.01 | locus YER016W, strain bim1, active compounds read low 0.994 | locus YER110C, active compounds read low 1.01 | locus YER111C, strain swi4, active compounds read low 0.998 | locus YER155C, strain BEM2 (second series), active compounds read low 0.995 | locus YER155C, strain BEM2, active compounds read low 1.03 | locus YER167W, strain BCK2, active compounds read low 0.98 | locus YFR010W, strain ubp6, active compounds read low 1.01 | locus YGL078C, strain dbp3, active compounds read low 1.04 | locus YGL086W, strain mad1, active compounds read low 0.974 | locus YGL167C, strain pmr1, active compounds read low 1 | locus YGL173C, strain kem1, active compounds read low 1.01 | locus YGL227W, strain vid30, active compounds read low 1 | locus YGL240W, strain doc1, active compounds read low 0.978 | locus YGL248W, strain PDE1, active compounds read low 0.978 | locus YGL253W, strain hxk2, active compounds read low 1.03 | locus YGR135W, strain pre9, active compounds read low 1.01 | locus YGR252W, strain gcn5, active compounds read low 0.902 | locus YHR013C, strain ard1, active compounds read low 1.01 | locus YHR027C, strain rpn1, active compounds read low 1.01 | [6] 1.04 | locus YHR079C, strain IRE1 (second series), active compounds read low 1.02 | locus YHR079C, strain IRE1, active compounds read low 1.04 | locus YHR094C, strain hxt1, active compounds read low 1.01 | locus YHR129C, strain ARP1, active compounds read low 1 | locus YHR142W, strain chs7, active compounds read low 1.03 | locus YHR200W, strain rpn10, active compounds read low 0.951 | locus YIL066C, strain RNR3, active compounds read low 0.969 | locus YIL073C, strain SPO22, active compounds read low 1.02 | locus YIL125W, strain kgd1, active compounds read low 1 | locus YIR030C, strain dcg1, active compounds read low 1.02 | locus YJL092W, strain hpr5, active compounds read low 1.01 | locus YJL095W, strain BCK1 (second series), active compounds read low 0.999 | locus YJL095W, strain BCK1, active compounds read low 0.936 and 1.01 | locus YJL115W, strain asf1, active compounds read low 1 | locus YJL129C, strain trk1, active compounds read low 1.01 | locus YJL134W, strain LCB3, active compounds read low 1.03 | locus YJL154C, strain vps35, active compounds read low 1 | locus YJL164C, strain tpk1, active compounds read low 1.01 | locus YJL166W, strain qcr8, active compounds read low 1 | locus YJL168C, strain set2, active compounds read low 1.02 | locus YJL187C, strain SWE1 (second series), active compounds read low 0.995 | locus YJL187C, strain SWE1, active compounds read low 1 | [7] 0.949 | locus YJR066W, strain TOR1, active compounds read low 0.984 | locus YKL009W, strain mrt4, active compounds read low 1.03 | locus YKL068W, active compounds read low 1.02 | locus YKL085W, strain MDH1 (second series), active compounds read low 1.01 | locus YKL085W, strain MDH1, active compounds read low 1.01 | locus YKL160W, strain elf1, active compounds read low 1.01 | [8] 1.02 | locus YKR026C, strain gcn3, active compounds read low 0.999 | locus YKR091W, strain srl3, active compounds read low 1.01 | locus YLL001W, strain dnm1, active compounds read low 1 | locus YLL026W, active compounds read low 1 | locus YLL041C, strain sdh2, active compounds read low 1.01 | locus YLR027C, strain aat2, active compounds read low 1 | [9] 0.738 | locus YLR058C, strain SHM2, active compounds read low 0.994 | locus YLR102C, strain apc9, active compounds read low 1.02 | locus YLR113W, strain HOG1, active compounds read low 0.965 | locus YLR221C, strain rsa3, active compounds read low 0.995 | locus YLR258W, strain gsy2, active compounds read low 1 | locus YLR262C, strain YPT6 (second series), active compounds read low 1.01 | locus YLR268W, strain sec22, active compounds read low 0.985 | locus YLR320W, strain mms22, active compounds read low 1.01 | locus YLR342W, strain FKS1 (second series), active compounds read low 0.992 | locus YLR342W, strain FKS1, active compounds read low 1 | locus YLR357W, strain rsc2, active compounds read low 0.977 | locus YLR370C, strain arc18, active compounds read low 1.02 | locus YLR371W, strain rom2, active compounds read low 1 | locus YLR384C, strain iki3, active compounds read low 0.978 | locus YLR418C, strain cdc73, active compounds read low 0.876 | locus YML016C, strain PPZ1, active compounds read low 1.01 | locus YML032C, strain rad52, active compounds read low 0.953 | locus YML120C, strain ndi1, active compounds read low 0.998 | locus YML124C, strain tub3, active compounds read low 1.02 | locus YMR058W, strain fet3, active compounds read low 1.02 | locus YMR078C, strain ctf18, active compounds read low 1.01 | locus YMR125W, strain sto1, active compounds read low 0.995 | locus YMR129W, active compounds read low 0.996 | locus YMR205C, strain PFK2, active compounds read low 1.02 | locus YMR223W, strain ubp8, active compounds read low 0.994 | locus YMR231W, strain pep5, active compounds read low 0.996 | [10] 1.02 | [11] 1.04 | locus YNL067W, strain RPL9B, active compounds read low 1.02 | locus YNL071W, strain lat1, active compounds read low 1.01 | [12] 1.01 | locus YNL183C, strain NPR1, active compounds read low 0.981 | locus YNL209W, strain ssb2, active compounds read low 1.02 | locus YNL233W, strain BNI4, active compounds read low 1.01 | locus YNL248C, strain rpa49, active compounds read low 0.919 | locus YNL250W, strain rad50, active compounds read low 1.03 | locus YNL271C, strain bni1, active compounds read low 1.01 | locus YNL298W, strain CLA4, active compounds read low 0.993 | locus YNL307C, strain MCK1, active compounds read low 0.984 | locus YNL322C, strain KRE1 (second series), active compounds read low 0.985 | locus YNR049C, strain mso1, active compounds read low 0.994 | locus YOL006C, strain TOP1, active compounds read low 0.757 | locus YOL012C, strain htz1 1.29 | locus YOL147C, strain pex11, active compounds read low 0.987 | locus YOR001W, strain rrp6, active compounds read low 0.98 | locus YOR061W, strain CKA2, active compounds read low 0.985 | locus YOR069W, strain VPS5, active compounds read low 1.01 | locus YOR070C, strain gyp1, active compounds read low 0.996 | locus YOR080W, strain dia2, active compounds read low 1 | locus YOR083W, strain WHI5, active compounds read low 1.01 | locus YOR106W, strain vam3, active compounds read low 1.02 | locus YOR136W, strain idh2, active compounds read low 0.994 | locus YOR144C, strain elg1, active compounds read low 1 | locus YOR184W, strain ser1, active compounds read low 0.967 | locus YOR231W, strain MKK1, active compounds read low 0.985 | locus YOR265W, strain rbl2, active compounds read low 0.993 | locus YOR270C, strain vph1, active compounds read low 1.05 | locus YOR290C, strain snf2, active compounds read low 0.991 | locus YOR316C, strain cot1, active compounds read low 1.01 | locus YPL051W, strain arl3, active compounds read low 0.999 | [13] 0.938 | locus YPL078C, strain atp4, active compounds read low 1.03 | locus YPL106C, strain sse1, active compounds read low 0.989 | locus YPL240C, strain hsp82, active compounds read low 0.997 | locus YPL256C, strain CLN2, active compounds read low 1.05 | locus YPR119W, strain clb2, active compounds read low 1.02 | locus YPR141C, strain kar3, active compounds read low 1.02 | locus YPR163C, strain tif3, active compounds read low 0.993 | locus YPR167C, strain met16, active compounds read low 1.01 | strain wtn01, active compounds read low 0.948
active: locus YBR021W, strain FUR4, active compounds read low 0.713 | locus YDL192W, strain arf1, active compounds read low 0.901 | locus YKR001C, strain vps1, active compounds read low 0.876 | locus YNR052C, strain pop2, active compounds read low 0.851

Cc1cc2c(cc1C)CSC(C)(c1ccc(F)cc1)SC2
inactive: locus YAL013W, strain DEP1, active compounds read low 0.994 | [1] 0.994 | [2] 0.993 | [3] 0.968 | [4] 0.997 | locus YDR150W, strain NUM1, active compounds read low 0.903 | [5] 1.02 | locus YGR078C, strain PAC10, active compounds read low 0.979 | [6] 0.952 | locus YHR087W, strain rtc3, active compounds read low 1.01 | [7] 0.982 | locus YJR075W, strain HOC1, active compounds read low 0.978 | [8] 0.992 | [9] 0.953 | locus YLR058C, strain SHM2 (second series), active compounds read low 1 | locus YLR085C, strain ARP6, active compounds read low 1.03 | locus YLR262C, strain YPT6, active compounds read low 0.961 | locus YML094W, strain GIM5, active compounds read low 1.01 | locus YMR219W, strain ESC1, active compounds read low 1.01 | [10] 0.947 | [11] 0.737 | [12] 0.986 | locus YNL298W, strain CLA4 (second series), active compounds read low 0.975 | locus YNL322C, strain KRE1, active compounds read low 1 | locus YNR030W, strain Alg12, active compounds read low 0.978 | [13] 1 | locus YPL241C, strain CIN2, active compounds read low 1.01 | locus YPR135W, strain CTF4, active compounds read low 0.946
